In PubChem BioAssay (NCATS):
Inconclusive results are not listed. Active and inactive are the calls of the source. Calls come from the whole dose curve; as a rule, active = well fitted cell-killing curve with a large enough effect; inconclusive = small, poorly fitted or top-dose-only effect, or effect the other way; inactive = no such curve, though single readings can be large or run the other way.

assay: Quantitative High-Throughput drug screen in 47 multiple myeloma cell lines against the NCATS MIPE library collection: OCIMY1_PLB cell viability assay (AID 1918979); settings: OCI-MY1 myeloma viability, CellTiter-Glo ATP, 48 h; series mostly up to 45.8 µM; viability: at the top concentration; note: nearly all actives have a fitted effect of over 35% in size
Description: PI: Beverly A. Mock Ph.D.
Laboratory of Cancer Biology and Genetics,
Center for Cancer Research, National Cancer Institute,
National Institute of Health, Bethesda, Maryland
Drug resistance and disease progression are common in multiple myeloma (MM) patients, underscoring the need for new therapeutic combinations. […] We hypothesized that effective combinations would reduce MYC expression and enhance p16 activity. […] These preclinical data identify potentially useful drug combinations for evaluation in drug-resistant MM and reveal potential mechanisms of combined drug sensitivity.
Described herein is the primary MIPE qHTS used to cherrypick compounds. Validated compounds were then further tested for potential synergistic activiy.
[1] Peat TJ, Gaikwad SM, Dubois W, Gyabaah-Kessie N, Zhang S, Gorjifard S, Phyo Z, Andres M, Hughitt VK, Simpson RM, Miller MA, Girvin AT, Taylor A, Williams D, D'Antonio N, Zhang Y, Rajagopalan A, Flietner E, Wilson K, Zhang X, Shinn P, Klumpp-Thomas C, McKnight C, Itkin Z, Chen L, Kazandijian D, Zhang J, Michalowski AM, Simmons JK, Keats J, Thomas CJ, Mock BA. Drug combinations identified by high-throughput screening promote cell cycle transition and upregulate Smad pathways in myeloma. Cancer Lett. 2023 Aug 1;568:216284. doi: 10.1016/j.canlet.2023.216284. Epub 2023 Jun 24. PMID: 37356470; PMCID: PMC10408729.
SEQUENCE No. (e.g., 1, 2, 3, etc.); […] (e.g., Cells, Incubation, Reagent, etc.); VALUE and DESCRIPTION.
1; Cells; 5 uL; white, solid bottom 1536-well Greiner assay plate.
2; Compounds; 23 nL; Kalypsis pin tool (Wako USA) equipped with a 1536-well pin head to transfer to the assay plates.
3; Incubation; 48 hours; 37C incubation.
4; Reagent;5uL; CellTiter Glo (Promega).
5; Detector; 425V; Luminescence; Viewlux PerkinElmer.
NOTES (numbers refer to Sequence numbers above)
1. The cell-based screening methods employed in this study were like those previously published. Briefly, the corresponding myeloma cell lines were screened in 1,536-well plates with 500 cells, 5-uL per well for inhibition of cell viability (assessed by measuring ATP levels with CellTiterGlo).
2. NCATS MIPE 4.0 library of approved and investigational drugs were added using the Kalypsis pin tool. Wells treated with DMSO only for 100% viability and media only for 0% viability were used as controls.
3. The assay plates were covered and incubated for 48 hours in a 37C, 5% CO2 incubator with controlled humidity.
4. After 48 hours, CellTilter-GloTM luminescent substrate mix (Promega) reagent was added to the assay plate and plates we incubated for 5 min at room temperature.
5. Signal was measured as median relative luminescence units on a ViewLux (PerkinElmer) multiplate reader.
[1] Heske CM, Davis MI, Baumgart JT, Wilson K, Gormally MV, Chen L, Zhang X, Ceribelli M, Duveau DY, Guha R, Ferrer M, Arnaldez FI, Ji J, Tran HL, Zhang Y, Mendoza A, Helman LJ, Thomas CJ. Matrix Screen Identifies Synergistic Combination of PARP Inhibitors and Nicotinamide Phosphoribosyltransferase (NAMPT) Inhibitors in Ewing Sarcoma. Clin Cancer Res. 2017 Dec 1;23(23):7301-7311. doi: 10.1158/1078-0432.CCR-17-1121. Epub 2017 Sep 12. PMID: 28899971; PMCID: PMC6636827.
Potency is the fitted concentration of half-maximal effect.

SMILES	Potency	viability
Fc1ccc(C(OCCN2CCN(CCCc3ccccc3)CC2)c2ccc(F)cc2)cc1	26.4 µM (active)	–
CNC(=O)N1N=C(c2ccc(N)cc2)c2cc3c(cc2CC1C)OCO3 (centres undefined)	–	87.3% (inactive)
O=c1[nH]c2ccccc2n1CCCN1CCC(n2c(=O)[nH]c3cc(Cl)ccc32)CC1	–	92% (inactive)
CC(C)CC(N(C)C)C1(c2ccc(Cl)cc2)CCC1 (centres undefined)	–	113% (inactive)
C#CCN(C)[C@H](C)Cc1ccccc1	–	103% (inactive)
COc1ccc(C(=O)c2c(C)n(CCN3CCOCC3)c3ccccc23)cc1	–	120% (inactive)
CN(C)CCc1ccc(O)cc1	–	126% (inactive)
N[C@@H](Cc1ccc(N(CCCl)CCCl)cc1)C(=O)O	16.6 µM (active)	–
C[C@@H]1[C@@H](CC(C[C@H]2O[C@@H]3O[C@]4(C)CC[C@@H]5[C@H](C)CC[C@@H]([C@H]2C)[C@@]35OO4)C[S+](=O)([O-])c2ccc(COC(=O)N(C)C)cc2)O[C@@H]2O[C@]3(C)CC[C@H]4[C@H](C)CC[C@@H]1[C@@]24OO3 (some centres undefined)	0.187 µM (active)	–
COC[C@@H](NC(C)=O)C(=O)NCc1ccccc1	–	128% (inactive)
Cc1cccc(C)c1NC(=O)CN1CCCC1=O	–	111% (inactive)
CNC(=O)c1ccc(N2C(=S)N(c3ccc(C#N)c(C(F)(F)F)c3)C(=O)C23CCC3)cc1F	–	94% (inactive)
COc1ccc2c(c1OC)CN1CCc3cc4c(cc3C1C2)OCO4 (centres undefined)	–	94.3% (inactive)
O=C(O)C(=O)c1cn(Cc2ccccc2)c2ccc(-c3ccc(OC(F)(F)F)cc3)cc12	–	106% (inactive)
CN1CCN(C(=O)O[C@H]2c3nccnc3C(=O)N2c2ccc(Cl)cn2)CC1	–	110% (inactive)
COc1ccc(C(CN(C)C)C2(O)CCCCC2)cc1 (centres undefined)	–	112% (inactive)
CCCC(C)(COC(N)=O)COC(=O)NC(C)C (centres undefined)	–	112% (inactive)
COC1(CS(=O)c2ccccc2)CCN(CCc2c[nH]c3ccc(F)cc23)CC1 (centres undefined)	–	110% (inactive)
CC1=C2C[C@@H]3[C@@H](CC=C4C[C@@H](O)CC[C@@]43C)[C@@H]2CC[C@]12O[C@H]1C[C@H](C)CN[C@H]1[C@H]2C	–	95.4% (inactive)
O=C1CC[C@@]2(O)[C@H]3Cc4ccc(O)c5c4[C@@]2(CCN3CC2CC2)[C@H]1O5	–	114% (inactive)
Cc1cc(SCc2sc(-c3ccc(C(F)(F)F)c(F)c3)nc2C)ccc1OCC(=O)O	–	98.7% (inactive)
C[C@@H]1O[C@@H](O[C@H]2C[C@@H](O)[C@]3(CO)[C@H]4[C@H](O)C[C@]5(C)[C@@H](C6=CC(=O)OC6)CC[C@]5(O)[C@@H]4CC[C@]3(O)C2)[C@H](O)[C@H](O)[C@H]1O	0.0209 µM (active)	–
CNCC(O)c1ccc(O)cc1 (centres undefined)	–	103% (inactive)
Cn1cc(C2=C(c3cn(C4CCN(Cc5ccccn5)CC4)c4ccccc34)C(=O)NC2=O)c2ccccc21	–	80.8% (inactive)
